The structures appear in SMILES notation. The campaign covered roughly 360,000 compounds. About 1,800 (0.5%) were called active. For the sample, actives were picked, then their nearest neighbours and some compounds at random. Unmarked numbers belong to inactive results.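 The calls were made as follows: active = mean inhibition of at least 75% with every replicate also reaching 75%; inconclusive = mean inhibition at least 75% but some replicate below; inactive = mean inhibition below 75%.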

Broadly, the inhibition is the drop in the measured response relative to a control, in per cent.

This assay can be described thus: Shn3 3'UTR reporter decrease in osteoblasts – cell-based, Clone20 osteoblasts, firefly luciferase, set 2, Schnurri-3 inhibitor project, primary screen (AID 588674).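 Also: 0% = median of neutral control wells and 100% = pilot-screen positive control compound.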 To be noted: Clone20 osteoblast Shn3 3'UTR firefly luciferase, 24 h; at 12.5 µM; stronger effect = higher value.
Turning to `Cc1ccsc1CNn1cnnc1SCc1ccccc1F`, the inhibition is 5.38%. To `NC(=O)C1CCN(C(=O)c2cc(S(=O)(=O)N3CCN(c4ccccc4)CC3)ccc2Cl)CC1` belongs -11.1%; to `C=CCn1c(Oc2ccc(C(=O)OC)cc2)nc2c1c(=O)n(C)c(=O)n2C`, 21%.

Consider `CNC(=O)c1nnn(-c2ccccc2)c1C(=O)NC`, for which the inhibition is -6.31%. With `CCOC(=O)c1c(C)[nH]c(C(=O)OCC(=O)c2ccc(OC)cc2OC)c1C` the figure was -19.1%; with `CN(C)S(=O)(=O)c1cccc(NC(=O)COC(=O)C2(c3ccccc3F)CCCC2)c1`, 12.1%; with `CC12CCC(=O)C=C1CCC1C2C(O)CC2(C)C1CCC2(O)C(O)CO` (stereo unspecified), 4.53%. With `Cc1occc(=O)c1OCc1ccc(F)cc1` the figure was -22.9%; with `CC1(C)CC(N2CCN(C(c3ccccc3)c3ccccc3)CC2)=CC(=[N+]2CCCCC2)C1`, 88.3% (active); with `CCCn1c(=S)[nH]c2ccc(C(F)(F)F)cc21`, -4.29%. For the molecule `O=C(NCc1ccco1)C1(c2ccc(Cl)cc2)CCCC1`, the inhibition is -21.5%. Turning to `CC(=O)N1CCCc2cc(S(=O)(=O)N3CCCC(C(=O)N4CCN(c5cccc(Cl)c5)CC4)C3)ccc21` (stereo unspecified), the inhibition is 93% (active).

Turning to `O=C(O)Cc1ccc(NCc2ccccc2Cl)cc1`, the inhibition is -22.2%. With `CCCCCCCCCCOC(=O)Cn1c(COc2ccc(C)cc2)[n+](C)c2ccccc21`, the inhibition was 94.3% (active). To `O=C(CSc1nc(O)c(Cc2ccccc2)c(=O)[nH]1)Nc1nc2c(s1)CCCC2` belongs 8.82%; to `CCOc1ccc(-n2c(O)c(/C=N/Nc3nc(C)cc(C)n3)c3ccccc3c2=O)cc1`, 90.6% (active). With `COc1ccc(C(C#N)=C2C=CC(=NO)c3ccccc32)cc1` the figure was 18.4%; with `Cc1cccc(NC(=O)Cn2cc(C(=O)c3ccco3)c3ccccc32)c1`, 76.4%; with `CC(=O)Nc1ccc(C=CC(=O)c2ccc([N+](=O)[O-])cc2)cc1`, 9.91%. With `CCOC(=O)c1c(C)[nH]c(C2=NNC(=NC(C)COC)SC2)c1C` (stereo unspecified) the figure was -21.6%; with `NC(c1csc(NC(=O)Nc2cccc(C(F)(F)F)c2)n1)C1CCCCC1` (stereo unspecified), 92% (active).

Regarding `O=c1c2ccccc2nc2n1C(CSCc1ccccc1)CS2` (stereo unspecified), the inhibition is 76.2%. To `C/C(=N/NC(=O)c1ccn(C)n1)c1ccncc1` belongs -3.15%. With `O=C(COC(=O)C1CC2CCCC(C1)C2=O)NC(=O)c1ccccc1` (stereo unspecified) the figure was 14.5%; with `C[C@H](NC(=O)CC[C@H]1O[C@@H](n2ccc(=O)[nH]c2=O)[C@H](O)[C@@H]1O)c1cccc2ccccc12`, -13%. With `COc1ccc(CC(N)c2csc(NC(=O)Nc3ccc(C(C)C)cc3)n2)cc1` (stereo unspecified) the figure was 96.6% (active); with `O=C(COc1ccc(-n2cnnn2)cc1)Nc1ccccc1Cl`, 1.66%; with `O=[N+]([O-])c1c(NCCO)cc(Sc2nc3ccccc3s2)c2nonc12`, 93.7% (active).

As for `CC(c1ccco1)N(C(=O)c1ccc(S(=O)(=O)N2CCCCC2)cc1)c1ccccn1` (stereo unspecified), the inhibition is 13.4%. Take `C[n+]1cc(-c2ccccc2)oc1-c1ccccc1`: the inhibition is -76.7%.

As to `COc1ccccc1N1CCN(/N=C\C(Br)=C\c2ccccc2)CC1`, the inhibition is 39.8%. With `Cc1cc2nc(-c3ccco3)c(Cc3cccc(F)c3)n2c(C)c1Br` the figure was 54.3%; with `Cc1cccc(CN2CCC(CNC(=O)Nc3ccc(F)c(Cl)c3)CC2)c1`, 31.4%; with `O=C(Nc1cc2c3c(c1)C1CCCC1CN3CC1CCCC21)c1ccc([N+](=O)[O-])cc1` (stereo unspecified), 88.9% (active). Regarding `C=CCn1c(COc2cccc3cccnc23)nnc1SCC(=O)OC`, the inhibition was 0.069%. For the molecule `Cc1ccc(-n2c(=O)c(C#N)cc3c(=O)n4ccccc4nc32)cc1C`, the inhibition is 6.55%. To `COc1cc(F)ccc1-c1cc(C(=O)NCC2CCCCC2)[nH]n1` belongs -10.1%; to `Cc1ccc(C)c(S(=O)(=O)N2CCN(CC(=O)Nc3ccc([N+](=O)[O-])cc3)CC2)c1`, 5.73%; to `Cc1cc(C)nc(S/C=C/C(=O)c2ccccc2)n1`, 95.6% (active). To `COc1ccc(-c2c(C#Cc3ccsc3)c3cc(-c4ccc(CN5CCOCC5)cc4)ccc3n2C)cc1` belongs 10.2%; to `Cc1ccc2c(c1)N(C(=O)CCC(=O)N1CCc3ccccc3C1)CCO2`, 11.3%. Turning to `O=C(CCS(=O)(=O)c1ccc2c(c1)NC(=O)CS2)NCc1ccccc1Cl`, the inhibition is -18.1%. Consider `Cc1noc(C)c1S(=O)(=O)N(C)C[C@H]1Oc2c(NC(=O)Nc3ccc4c(c3)OCO4)cccc2C(=O)N([C@H](C)CO)C[C@@H]1C`, for which the inhibition was 17.8%. On to `O=C1CSC(c2ccc(Cl)cc2)N1` (stereo unspecified), for which the inhibition was -10.9%. Regarding `CC1(C(=O)NS(=O)(=O)c2cccc(OC(F)F)c2)CCN1C(=O)C1CC1` (stereo unspecified), the inhibition is -7.16%. With `CC1=CC(=O)C=CC1(C)C(Cl)(Cl)Cl` (stereo unspecified) the figure was 9.05%; with `CCOC(=O)c1c(C)[nH]c(C)c1S(=O)(=O)NCCCc1ccco1`, 6.75%. With `COC(=O)CN1C(=O)C(C)(C)Oc2ccc(C(=O)Nc3cccc(OC)c3)cc21` the figure was 3.92%.

Regarding `N#C/C(C(=S)Nc1ccccc1)=C1/NN=C(N2CCOCC2)N1c1ccccc1`, the inhibition is 2.09%.

On to `COc1cccc(CN(C)CC(=O)Nc2sc3c(c2C#N)CCC3)c1`, for which the inhibition is -22.6%.

`CC(=NNC(=S)N1CCCCCC1)c1ccccn1`: the inhibition was 95.3% (active).

For the molecule `O=C(Nc1ccccc1Cl)/C(Cl)=C(\Cl)S(=O)c1ccccc1` (stereo unspecified), the inhibition was 97.6% (active). `COc1ccc(Cc2nnc(N/N=C/c3ccccc3O)[nH]c2=O)cc1OC`: the inhibition was 91.1% (active). In the case of `CNC(=O)c1cccc2nc3ccccc3nc12`, the inhibition was -0.196%. With `O=C(/C=C/c1ccc([N+](=O)[O-])cc1)NCCSCc1ccco1` the figure was -1.26%. To `CCCOc1ccc(F)cc1-c1cc(C(=O)Nc2ccc(F)cc2)[nH]n1` belongs 20%. To `Cc1cccc(CS(=O)(=O)c2ncc(Cl)c(C(=O)Nc3ccc(F)cc3)n2)c1` belongs 95.8% (active); to `Cc1ccc(-c2nc3ccc(Cl)cn3c2Cc2ccccc2)cc1`, -75.7%. Take `O=C(O)C1C2C=CC(O2)C1C(=O)Nc1ccccn1` (stereo unspecified): the inhibition was 1.15%.

Take `CC(=O)Nc1ccc(N2C(=O)CCC2=O)cc1C`: the inhibition is -1.51%. With `O=C(NN=Cc1ccc2c(c1)CCC2)c1ccccc1O` the figure was -68.8%.

The values are drawn from PubChem BioAssay AID588674 (Broad Institute, 2011).
